Assay results from PubChem BioAssay (NCI).
Compounds without any hit were thinned out: in the full panel of roughly 83,000, 20% have a hit.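 Single-dose data. Exposure time 48 hours. Values below 10 considered active.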 A number with no mark means an inactive call. Activity calls are given as the source filed them.

Assays:
Assay in all cases: NCI-60 one-dose screen, 48 h (100 = growth as untreated, 0 = no growth, -100 = all killed)
NCI-H226 lung = conditions: 10 µM unless noted
NCI-H322M lung = conditions: 10 µM unless noted
NCI-H522 lung = conditions: 10 µM unless noted
A549/ATCC NSCLC = conditions: 10 µM unless noted
COLO 205 colon = conditions: 10 µM
HT29 colon = conditions: 10 µM unless noted
EKVX NSCLC = conditions: 10 µM unless noted
UO-31 renal = conditions: 10 µM unless noted
TK-10 renal = conditions: 10 µM unless noted
ACHN renal = conditions: 10 µM unless noted
MOLT-4 leukemia = conditions: 10 µM
OVCAR-3 ovarian = conditions: 10 µM unless noted
HS 578T breast = conditions: 10 µM unless noted
T-47D breast = conditions: 10 µM unless noted
HOP-92 NSCLC = conditions: 10 µM unless noted
UACC-62 melanoma = conditions: 10 µM unless noted
CAKI-1 renal = conditions: 10 µM unless noted
RPMI-8226 leukemia = conditions: 10 µM unless noted

Row | SMILES | growth (NCI-H226 lung) | growth (NCI-H322M lung) [%] | growth (NCI-H522 lung) | growth (A549/ATCC NSCLC) | growth (COLO 205 colon) [%] | growth (HT29 colon) [%] | growth (EKVX NSCLC) [%] | growth (UO-31 renal) [%] | growth (TK-10 renal) [%] | growth (ACHN renal) [%] | growth (MOLT-4 leukemia) [%] | growth (OVCAR-3 ovarian) [%] | growth (HS 578T breast) [%] | growth (T-47D breast) [%] | growth (HOP-92 NSCLC) [%] | growth (UACC-62 melanoma) [%] | growth (CAKI-1 renal) | growth (RPMI-8226 leukemia) [%]
1 | Nc1cccc(CC(=O)Nc2ccc(S(=O)(=O)F)cc2)c1 | 93.9% | 104 | 84.8% | 96.5% | 95.8 | 91.9 | 104 | 86.2 | 107 | 112 | 117 | 102 | 99.1 | 92.5 |  |  |  | 
2 | N#Cc1ncc(/N=C/c2ccc(N(CCCl)CCCl)cc2)s1 | -19.1% (active) | 121 |  | 86% |  | 91.6 | 91.2 | 34.8 | 92.8 | 33.8 |  | 78.5 | 90.4 | 64.2 | 78.5 | 32 | 7.36% (active) | 
3 | CC1(C)N=C(N)N=C(N)N1c1ccc(CCCCc2ccc(Cl)cc2S(=O)(=O)F)c(Cl)c1 | 30.6% | 34.2 | 3.95% (active) | 9.77% (active) |  | 11.4 |  | 60.7 | 30.3 | 18.7 | 28.7 | 25.2 | 65.5 | 28.6 |  | 22.5 | 20.6% | 17.8
4 | c1cnc2c(c1)ccc1ncccc12 | 100% | 123 | 93.8% | 107% | 110 | 109 | 94.2 | 93.2 | 114 | 90.7 | 100 | 90.6 | 159 | 111 |  |  | 91.7% | 
